Laboratory results as given in PubChem BioAssay AID2284386 (EPA ToxCast).
The source made the active and inactive calls. Rule for the calls: active = hit-call score of the fitted dose curve at least 0.9, where 1 is the maximum; inactive = score below 0.9.

Each compound was assayed against Peroxisome proliferator-activated receptor gamma (Homo sapiens) (UniProt P37231) (assay: ERF_FR_NR_COA_hPPARG: Eurofins (ERF) Nuclear Receptor (NR) Functional Coactivator Assay for human Peroxisome Proliferator-activated Receptor gamma (PPARg) Agonism, conducted at France lab site).
Protocol: ERF_FR_NR_COA_hPPARG is a biochemical, single-readout assay that uses extracted gene-proteins in a cell-free assay. Measurements were taken 2 hours after chemical dosing in a 384-well plate. See PPARgamma Human NHR Functional Agonist Coactivator Assay, Cerep.ERF_FR_NR_COA_hPPARG is an assay component calculated from the ERF_FR_NR_COA_hPPARG assay. It is designed to measure FRET using a type of binding reporter as detected by fluorescence intensity of Rosiglitazone with fluorimetry technology.Data from the assay component ERF_FR_NR_COA_hPPARG was analyzed at the assay endpoint, ERF_FR_NR_COA_hPPARG, in the positive analysis fitting direction relative to DMSO as the negative control and baseline of activity. Using a type of binding reporter, gain-of-signal activity can be used to understand changes in binding as they relate to gene PPARG. To generalize the intended target to other relatable targets, this assay endpoint is annotated to the nuclear receptor intended target family, where the subfamily is non-steroidal.
Test compound and/or vehicle is incubated with the 2 nM receptors and coactivator peptide for 180 minutes at room temperature. Determination of the amount of complex formed is read spectrofluorimetrically (excitation: 337 nm, emission: 520/490 nm). Test compound-induced increase fluorescence by 50 percent or more (>/=50%) relative to 1 uM GW1929 response indicates possible PPARgamma receptor agonist activity. Test compound-induced inhibition of 5 nM GW1929-induced fluorescence response by 50 percent or more (>/=50%) indicates receptor antagonist activity.

Chain of Peroxisome proliferator-activated receptor gamma (Homo sapiens) (P37231 whole entry, looked up): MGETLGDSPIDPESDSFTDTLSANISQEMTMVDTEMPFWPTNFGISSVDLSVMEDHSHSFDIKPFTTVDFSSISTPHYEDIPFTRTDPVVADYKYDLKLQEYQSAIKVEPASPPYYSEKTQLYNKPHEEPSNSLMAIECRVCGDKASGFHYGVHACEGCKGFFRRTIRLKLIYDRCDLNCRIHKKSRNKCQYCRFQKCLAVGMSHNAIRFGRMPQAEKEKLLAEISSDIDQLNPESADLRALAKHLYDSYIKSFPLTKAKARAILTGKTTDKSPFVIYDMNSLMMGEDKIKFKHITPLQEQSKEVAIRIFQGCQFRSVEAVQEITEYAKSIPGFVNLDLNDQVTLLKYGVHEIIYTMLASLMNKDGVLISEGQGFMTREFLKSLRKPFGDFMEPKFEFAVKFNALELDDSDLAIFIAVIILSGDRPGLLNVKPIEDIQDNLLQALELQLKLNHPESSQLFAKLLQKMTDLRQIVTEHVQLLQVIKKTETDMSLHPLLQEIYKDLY

outcome, inactive:
O=C(CC(=O)C(F)(F)C(F)(F)C(F)(F)F)c1cccs1, O=C(O)CCC(F)(F)C(F)(F)C(F)(F)F, NC(=O)c1nc(-c2cccc(-c3cc(F)ccc3OCC(F)(F)C(F)(F)F)c2)n[nH]1
